From PubChem BioAssay (NCI)
This is part of a sample that, as a whole, favours compounds with a hit. Of some 83,000 tested, about 20% had one in any assay.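 Assay: single dose, 48 h. Readout: percent growth (0 = no net growth; negative = cell death). Active: <10.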 A number with no mark means an inactive call. Calls of active or inactive are those of the source.

Columns and labels:
Assay in all cases: NCI-60 one-dose screen, 48 h (100 = growth as untreated, 0 = no growth, -100 = all killed)
Conditions in all cases: 10 µM unless noted
NCI-H23 lung = tested on: NCI-H23 lung
NCI-H226 lung = tested on: NCI-H226 lung
NCI-H322M lung = tested on: NCI-H322M lung
HOP-62 NSCLC = tested on: HOP-62 NSCLC
NCI-H460 lung = tested on: NCI-H460 lung
HOP-92 NSCLC = tested on: HOP-92 NSCLC
NCI-H522 lung = tested on: NCI-H522 lung
A549/ATCC NSCLC = tested on: A549/ATCC NSCLC
786-0 renal = tested on: 786-0 renal
COLO 205 colon = tested on: COLO 205 colon

SMILES	growth (NCI-H23 lung)	growth (NCI-H226 lung) [%]	growth (NCI-H322M lung) [%]	growth (HOP-62 NSCLC)	growth (NCI-H460 lung)	growth (HOP-92 NSCLC)	growth (NCI-H522 lung)	growth (A549/ATCC NSCLC) [%]	growth (786-0 renal)	growth (COLO 205 colon)
CCOC(=O)c1sc2nc(-c3cc4ccccc4o3)cc(-c3ccc(Cl)cc3)c2c1N	98.9%	89.2	112	107%	110%	71.1%	88.6%	123	118%	115%
CC1=NOCC(=O)N1	106%	102	111	105%	107%	96%	92.8%	89.7	101%	108%
Fc1ccc2c(CN3CCO[C@H](COc4cccc(Cl)c4)C3)c[nH]c2c1	75.5%	64.9	74.6	22%	30.2%	45.2%	36.3%	44.4	27.2%	69.1%
CCOP(=O)(O)OP(=O)(O)OCC	104%	103	98.1	103%	103%	98.6%	82.5%	106	99.4%	103%
CC(=O)c1c(O)c(C)c(O)c2c1OC1=CC(=O)/C(=C(/C)N)C(=O)C12C (stereo not given)	89.8%	73.8	97.3	94.9%	98.2%	99.7%	77.6%	83	98.3%	95.8%
CCN(CC)Cc1cc(Nc2nc(NC3CCC(N(C)C)CC3)c3ccccc3n2)ccc1OC (stereo not given)	87.8%	75.5	76.5	79.4%	89.7%	25.3%	44%	67.8	97.8%	12%
C=CC[C@]1(O)CC[C@H]2[C@@H]3CCc4cc(O)ccc4[C@H]3CC[C@@]21C	112%	98.9	97	104%	97.8%	115%	63.9%	91.3	95.8%	104%
O=C(Nc1cccc(Cl)c1)Nc1cc(C(F)(F)F)ccc1Cl	-12.3% (active)	20.8	30.8	41.3%	-34.6% (active)	-20.3% (active)	-26.9% (active)	11.3	8.47% (active)	-28.2% (active)
COc1ccc(Sc2[nH]c(C=O)c3ccccc23)cc1	73.3%	72.5	46.8	71%	6.72% (active)	53.8%	75.2%	34.5	70.1%	-0.0496% (active)
Cc1ccc(N=CNN=C(N)N)cc1	106%	92	111	102%	120%	109%	95.4%	100	115%	113%
Cc1cc(NC(=O)c2ccc(N)cc2)ccc1N=Nc1ccc2cc(S(=O)(=O)O)cc(S(=O)(=O)O)c2c1	103%	105	125	106%	117%	60.8%	129%	92.1	112%	109%
COc1cccc(NC(=O)[C@H](C(C)C)n2c(=O)[nH]c3ccccc3c2=O)c1	99.8%	92.4	117	102%	103%	110%	99.1%	97.9	105%	108%
CCCc1n(Cc2ccc3ccccc3n2)cc[n+]1Cc1ccc2ccccc2c1	-11.6% (active)	12.3	25.7	8.38% (active)	7.73% (active)	-18.6% (active)	-0.784% (active)	39.1	34.7%	-50% (active)
c1ccc(C(Nc2ccccn2)(c2ccccc2)c2ccccc2)cc1	74.6%	72.6	64.8	99%	79.9%	4.44% (active)	70.7%	65.9	81.4%	90%
Cc1cc2nc3c(=O)[nH]c(=O)nc-3n(CC=O)c2cc1C	108%	91	110	106%	106%	293%	107%	115	105%	128%
CCc1ccc2c(c1)N(CCO)C1=C(C(=O)OC1)C2c1cccc(Br)c1 (stereo not given)	40.9%	39.5	38.9	31%	11.2%	75.6%	-26.3% (active)	29.2	34.4%	5.9% (active)
O=c1c2sc3ccccc3c2nnn1-c1ccc(F)c(Cl)c1	73%	34.3	49.4	-15% (active)	10.4%	-1.07% (active)	64.5%	30.3	31.9%	41.9%
COc1cc(C(=O)/C=C/c2cn(-c3ccccc3)nc2-c2cccc(Nc3ccnc4cc(Cl)ccc34)c2)cc(OC)c1OC	100%	98.1	88.1	78.2%	90.5%	73.3%	106%	91.5	89%	88.9%
Nc1nc(N)c2c(n1)NC(c1sc(Cl)nc1Cl)CC(c1ccccc1)=N2 (stereo not given)	76.4%	73.6	101	41.9%	26.8%	48.7%	9.11% (active)	43.1	62%	46.7%
CC1=C(C(=O)Nc2ccc(F)cc2)C(c2ccccc2)C2=C(CC(C)(C)CC2=O)N1 (stereo not given)	72.2%	84.9	95.9	96.1%	73%	-3.3% (active)	53.4%	76.7	84.6%	99.2%
CCCCCCCCCCCCCC[N+](C)(C)CCCCCCCCCCCCCC	70.3%	72.9	98.7	86.2%	74.3%	8.4% (active)	47.3%	55.3	63.4%	66%
CCN(CC)CCCC(C)Nc1cnc(C(=O)Nc2cccc3ccc(OC)nc23)cn1 (stereo not given)	96.1%	61.4	75.5	94.2%	1.05% (active)	49.5%	5.07% (active)	81.2	73.4%	71.4%
COC(=O)C1(C)COP(=O)(NC23CC4CC(CC(C4)C2)C3)OC1 (stereo not given)	106%	108	99	99%	103%	83.6%	89.5%	99.7	102%	103%
CNCc1ccccc1CN(CC(=O)Nc1ccc2c(c1)CC1(C2)C(=O)Nc2ncccc21)C(=O)C(C)(C)C (stereo not given)	103%	95	100	102%	106%	104%	93.5%	103	107%	102%
O=C(N=Nc1c(Cl)c(O)c2ccccc2c1O)C(=O)Nc1cccc(C(F)(F)F)c1	71.5%	88.5	63.4	47.9%	79.8%	79.2%	8.55% (active)	87.1	90.3%	47.3%
CC1=C(O)C(=O)C(c2c(C)cc(C)c(Br)c2C)=C(O)C1=O	40.7%	83.3	71.5	69.9%	35.5%	83.7%	66.8%	44.1	56.8%	75.8%
Cc1[nH]nc2ccc3nc(-c4ccc5[nH]ncc5c4)c4c(c3c12)CCCC4	31.1%	16.2	36.9	18.5%	19.3%	2.41% (active)	0.13% (active)	12.6	34.4%	8.58% (active)
CCCCCCCCCCCCCCCC1=NCC[N+]1(CCO)CCO	53.7%	73.4	84.7	57.7%	3.37% (active)	5.24% (active)	40.8%	50	55.5%	82.8%
